Compound activity: PubChem, NMMLSC
A selection: hits, their analogues and other compounds. The true share with any hit is near 2.9%.
MEKK2mut PB1 HTS: signal of MEK5 binding to mutant human MEKK2 PB1 domain; bead flow cytometry, Alexa488-MEK5 binding to MEKK2 mutant; percent response, % at 10 µM; hit rate 0.35% among 290,000; AID 1530; in the data active = percent response above about 24%, passing the limit was not always enough
Beta2AR agonist: agonists of human beta-2 adrenergic receptor inducing internalization | P07550 | Am2.2-beta2AR cells, FAP receptor internalization, flow cytometry | response, % (concentration not given with the values) | hit rate 0.43% among 340,000 | AID 504454;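 active = response above a set limit, near 3 SD of response in nonfluorescent compounds, cut at about 42% in these data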
MEKK3 PB1 HTS: modulators (inhibitors or enhancers) of MEK5 binding to human MEKK3 PB1 domain | Q99759 | bead-based flow cytometry, Alexa488-MEK5 binding to MEKK3; actives lie on both sides; 0 = blocked by unlabeled MEK5, 100 = vehicle | binding response (% of control), % at 10 µM | hit rate 1.4% among 290,000;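 active = binding response more than 3 SD above or below the average of its plate-row segment, actives on both sides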;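 note: Alexa488 bead fluorescence after subtracting the streptavidin-only scavenger bead signal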
Target sequence (Q99759 whole entry, looked up, the tested form may be a part): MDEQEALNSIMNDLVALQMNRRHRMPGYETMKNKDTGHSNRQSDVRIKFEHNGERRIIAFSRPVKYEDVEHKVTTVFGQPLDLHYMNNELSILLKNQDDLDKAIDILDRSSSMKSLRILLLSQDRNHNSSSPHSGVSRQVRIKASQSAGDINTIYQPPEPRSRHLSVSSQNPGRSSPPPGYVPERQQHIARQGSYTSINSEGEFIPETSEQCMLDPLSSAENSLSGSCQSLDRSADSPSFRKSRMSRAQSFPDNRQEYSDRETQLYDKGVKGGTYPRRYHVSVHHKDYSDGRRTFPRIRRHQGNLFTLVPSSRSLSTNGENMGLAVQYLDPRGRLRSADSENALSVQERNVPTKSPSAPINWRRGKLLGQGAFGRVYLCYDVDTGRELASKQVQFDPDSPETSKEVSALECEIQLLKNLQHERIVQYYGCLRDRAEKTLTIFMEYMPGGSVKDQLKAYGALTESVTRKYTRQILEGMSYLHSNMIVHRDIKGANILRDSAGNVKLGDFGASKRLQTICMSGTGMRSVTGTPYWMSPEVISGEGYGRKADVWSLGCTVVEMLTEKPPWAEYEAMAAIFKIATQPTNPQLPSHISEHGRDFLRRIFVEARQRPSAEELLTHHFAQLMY
MEKK2wt PB1 HTS: raises or lowers MEK5 binding to wildtype human MEKK2 PB1 domain | Q9Y2U5 | bead flow cytometry, Alexa488-MEK5 binding to MEKK2 WT; actives lie on both sides | binding response (% of control), % at 10 µM | hit rate 1.1% among 290,000 | AID 1531; in the data active = binding response below about 67% or above about 130%
GRK2 aptamer HTS: human GRK2 inhibition via aptamer displacement; P25098; bead flow cytometry, FAM-aptamer displacement from GRK2; inhibition of aptamer binding, % at 10 µM; hit rate 0.59% among 330,000; AID 488847;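 active = inhibition of aptamer binding above 40%, roughly 3 SD of noise, on plates passing a quality check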;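 note: median bead fluorescence of bound FAM aptamer so fluorescent compounds give negative values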
GRK2 inh confirm: human GRK2 inhibition confirmation, cherry pick 1; shares compounds with GRK2 aptamer HTS; bead-bound GRK2, FAM-aptamer displacement, flow cytometry; aptamer displacement, % at 10 µM; hit rate 4% among 2,000; AID 504451;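 active = aptamer displacement above 40%, near three times the noise of non-fluorescent compounds, on plates passing quality checks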;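 note: negative values mostly reflect intrinsic compound fluorescence rather than true enhancement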
Aptamer quench SP: counter-screen for GRK2 aptamer inhibitors: fluorescent aptamer quenchers; shares compounds with GRK2 aptamer HTS; Carboxyfluorescein RNA aptamer on beads, flow cytometry quenching; active compounds read low; fluorescence response (% of DMSO), % at 10 µM; 2,000 tested, under 10 active;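 active = compounds that quench the bead-bound fluorescent RNA probe, cutting fluorescence to under half of the solvent control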;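 note: counterscreen run without GRK2 so only probe quenching by compound is measured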
GRK2 CP2: confirmation of human GRK2 inhibitors binding RNA aptamer site. inhibition of aptamer binding, % at 10 µM. bead-bound GRK2, FAM-aptamer displacement, flow cytometry. shares compounds with GRK2 aptamer HTS. 360 tested, under 10 active;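 active = inhibition of aptamer binding above 40%, about triple the noise seen with nonglowing compounds, on plates passing quality control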;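 note: negative values mostly come from compounds that fluoresce themselves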
FAM quench CP2: counter-screen for GRK2 binding hits: quenchers of fluorescent RNA aptamer | fluorescence response vs DMSO, % at 10 µM | carboxyfluorescein RNA aptamer beads, flow cytometry quenching; active compounds read low | 360 tested, under 10 active | shares compounds with GRK2 aptamer HTS | AID 588494;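 active = response vs DMSO under 50%, meaning signal dropped by over half, treated as fluorescence quencher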;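 note: labelled aptamer on streptavidin beads without GRK2 as a quench counter-screen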
Numbers stand for hits; . = inactive; / = no result shown.

SMILES	MEKK2mut PB1 HTS	Beta2AR agonist	MEKK3 PB1 HTS	MEKK2wt PB1 HTS	GRK2 aptamer HTS	GRK2 inh confirm	Aptamer quench SP	others
O=C(CCCc1ccccc1)Nc1nncs1	.	.	.	.	.	/	/
COc1ccc(-c2c(C)oc3cc(O)cc(O)c3c2=O)cc1OC	.	.	.	.	50.0	.	.
CC(C)C1Cc2c(sc3ncnc(NN)c23)CO1 (configuration not stated)	.	.	.	.	.	/	/
COc1ccc(C(C)C)cc1S(=O)(=O)N1CCC(C(=O)N2CCN(C)CC2)CC1	.	.	.	.	.	/	/
CC1(c2ccccc2)CC(C)(C)N(C(N)=O)c2ccccc21 (configuration not stated)	.	.	.	.	.	/	/
CC(C)(C)OC(=O)N1CCC(CC2CC(c3cccc(Br)c3)=NO2)(C(=O)NCC2CCCCC2)CC1 (configuration not stated)	.	.	.	.	.	/	/
NCCCC[C@@H]1NC(=O)c2cc([N+](=O)[O-])cc(I)c2SC[C@@H](C(N)=O)NC(=O)[C@H](Cc2ccc(O)cc2)NC1=O	.	.	.	.	69.0	.	.
COC(=O)[C@H](Cc1ccccc1)NC(=O)N1CCN(c2ccc(F)cc2)CC1	.	.	.	.	.	.	.
CCN(c1ccc(OC)cc1)S(=O)(=O)c1ccc2c(c1)CC(C)N2C(=O)C1CC1 (configuration not stated)	.	.	.	.	.	/	/
COc1ccccc1NC(=O)CCn1c(=S)oc2ccccc21	.	.	.	.	.	/	/
O=C(CN1CCCCC1)N1CCCc2c1c(=O)oc1ccc(OCc3ccccc3)cc21	.	.	.	.	.	/	/
Cc1cccc(Cl)c1NNC(=O)Nc1c([N+](=O)[O-])c(C)nn1C	.	.	.	.	44.0	.	.
Cc1ccc(S(=O)(=O)N2CCOCC2)cc1NC(=O)COC(=O)CCC(=O)c1ccc(F)cc1	/	.	/	/	/	/	/
O=C(Nc1ccc(C(F)(F)F)cc1)C1CCN(S(=O)(=O)c2ccc(N3CCCC3=O)cc2)CC1	.	.	.	.	.	/	/
COC(=O)C(Cc1ccccc1)NC(=O)CC(C)CC(=O)Nc1ccc(C)cc1 (configuration not stated)	.	.	.	.	46.0	.	.
CC12CCC(=O)CC1CCC1C2CCC2(C)C1CCC2(O)C(=O)CO (configuration not stated)	/	.	/	/	/	/	/
CCOC(=O)/C=C1\SCC(=O)N1CC(=O)NCc1ccc(OC)c(OC)c1	.	.	.	.	95.0	.	.
O=C1NC(=O)/C(=C\c2ccc(Br)o2)S1	.	.	.	.	90.0	.	.
O=C(Cn1nnc(-c2ccc([N+](=O)[O-])cc2)n1)NNC(=O)c1ccccc1	.	.	.	.	.	/	/
COC(=O)[C@H](Cc1ccccc1)NC(=O)N1CCCCCC1	.	.	.	.	.	.	.
O=C(Cn1c(=O)c2cccn2c2ccc(F)cc21)NCCCN1CCN(c2ccccc2F)CC1	27.0	.	.	156.0	.	.	.
O=C(NCC1CCCN(C(=O)NCc2ccccc2)C1)c1ccc2c(c1)OCO2 (configuration not stated)	.	.	.	.	.	.	.
CCOc1ccc(OCCNC(=O)c2cc(C3CC3)nc3c2cnn3C(C)C)cc1	/	.	/	/	/	/	/
O=C(O)CC(CC(=O)Nc1nncs1)c1ccccc1 (configuration not stated)	.	.	.	.	49	.	.
CCOP(=O)(c1ccccc1)C(O)c1ccccc1 (configuration not stated)	.	.	.	.	.	/	/
SMILES	MEKK2mut PB1 HTS	Beta2AR agonist	MEKK3 PB1 HTS	MEKK2wt PB1 HTS	GRK2 aptamer HTS	GRK2 inh confirm	Aptamer quench SP	others
O=C(NCc1ccccc1)Nc1cccn(Cc2ccccc2)c1=O	.	.	.	.	57.0	/	/	GRK2 CP2=.;FAM quench CP2=.
O=C(C[n+]1cccc(NC(=O)c2ccccc2)c1)c1cccc([N+](=O)[O-])c1	.	.	.	.	.	/	/
CCN(CC)CCN(C(=O)c1ccc2c(c1)CCCC2)c1nc2ccc(OC)cc2s1	.	.	.	.	.	/	/
CCOc1c(Br)cc(CNc2ccc3c(c2)OCCO3)cc1OC	.	.	.	.	.	/	/
O=C(CCCCCN1C(=O)[C@@H]2Cc3ccccc3CN2C1=O)Nc1cccc(F)c1	.	.	.	.	.	.	.
CCOC(=O)c1ccc(N2C(=O)c3n[nH]c(C)c3C2c2ccco2)cc1 (configuration not stated)	.	.	.	.	.	/	/
CCc1sc(C(=O)Nc2nccs2)cc1C	.	.	.	.	.	.	.
CCOc1cc(C)c(S(=O)(=O)Nc2ccc(Cl)cn2)cc1C	.	.	.	.	46.0	/	/	GRK2 CP2=.;FAM quench CP2=.
CN(C)c1ccc2nc3ccc(=[N+](C)C)cc-3sc2c1	.	.	.	.	57	.	.
CCOC(=O)c1c(-c2cccs2)csc1NC(=O)CSc1ncn[nH]1	.	.	.	.	90	.	.
O=C(O)CSc1nnc(-c2ccccc2Br)n1-c1cccc(C(F)(F)F)c1	.	.	.	.	.	/	/
COc1ccc(N2CCN(c3nccs3)CC2)cc1	.	.	.	.	.	/	/
O=C(c1ccc([N+](=O)[O-])cc1Cl)N1CCN(c2ccccn2)CC1	.	.	.	.	.	/	/
CCN(C(=O)CN1c2ccccc2CC1C)c1c(N)n(Cc2ccccc2)c(=O)[nH]c1=O (configuration not stated)	.	.	.	.	.	.	.
Cc1cc(C)n(/N=C/c2ccccc2)c(=O)c1C#N	.	.	.	.	.	/	/
CC1CCCC(NC(=O)COC(=O)c2cc(S(=O)(=O)N3CCOCC3)ccc2F)C1C (configuration not stated)	/	.	/	/	60.0	.	.
O=C(c1ccc(Cl)cc1[N+](=O)[O-])N1CCN(c2ccccn2)CC1	.	.	.	.	82.0	.	.
Cn1c(=O)oc2cc(S(=O)(=O)NCc3ccc(F)cc3)ccc21	.	.	.	.	.	/	/
O=C(O)c1ccc(/C=N/Nc2nc3ccccc3[nH]2)cc1	.	.	.	.	95.0	.	.
CCCc1nn(C)c(C(=O)Nc2ccc(CC)cc2)c1Cl	.	.	.	.	.	/	/
CN(C)CCNC(=O)Cn1c(=O)c2cccn2c2ccc(F)cc21	.	.	.	.	.	/	/
